# This is a sample that favours compounds with a hit; in the whole collection about 11% have one here.
# Sfp PPTase inh = blocks B. subtilis Sfp PPTase activity; Biochemical Sfp PPTase activity, qHTS; Potency, µM, inactives show largest response in the series, negative = inhibition, most hits filed as inhibitors; 310,000 compounds, 3.5% hits; AID 1490;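 further: the enzyme is Sfp with the accession as filed and its product quenches rhodamine fluorescence; potency means the concentration at half of the fitted maximal effect; 0% = enzyme reaction without inhibitor and -100% = no enzyme wells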
#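 Step 1, compound plus 15 nM Sfp-PPTase, 15 min, room temperature. Step 2, add rhodamine-CoA (5 uM) and BHQ-2-YbbR (12.5 uM). Step 3, read 525/598 nm fluorescence at 0 and 30 min.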
# Tau fibril ThT = tau fibrillization inhibition (ThT binding) | P10636 | recombinant tau K18 P301L, heparin-induced fibrillization, ThT fluorescence | Potency, µM (doses to about 57.4 µM), inactives show at the highest dose activity, negative = inhibition, most hits filed as inhibitors | 270,000 compounds, 2.1% hits; further: potency means the concentration at half of the fitted maximal effect; nearly all actives have a fitted effect of over 55% in size
# Target sequence (P10636 561-689 P618L limits assumed): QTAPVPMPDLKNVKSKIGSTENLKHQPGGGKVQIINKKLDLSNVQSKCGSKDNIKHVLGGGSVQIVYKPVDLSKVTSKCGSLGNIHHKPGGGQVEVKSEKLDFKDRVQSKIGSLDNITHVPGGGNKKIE
#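 ThT emission at 510 nm, taken 1 hr after adding 30 uM dye, quantifies aggregates formed when 20 uM heparin acts on human tau K18 P301L for 6 hr at 37 C.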
# G9a block = blocks human histone lysine methyltransferase G9a | Q96KQ7 | G9a H3K9 monomethylation, AlphaScreen, 2 h | Potency, µM (highest dose often 102 µM), for inactives: at the highest dose activity, negative = inhibition, usual class: inhibitors | 350,000 compounds, 8.8% hits | AID 504332; further: potency means the concentration at half of the fitted maximal effect; nearly all actives have a fitted effect of over 75% in size
# Target sequence (Q96KQ7 913-1193 limits assumed): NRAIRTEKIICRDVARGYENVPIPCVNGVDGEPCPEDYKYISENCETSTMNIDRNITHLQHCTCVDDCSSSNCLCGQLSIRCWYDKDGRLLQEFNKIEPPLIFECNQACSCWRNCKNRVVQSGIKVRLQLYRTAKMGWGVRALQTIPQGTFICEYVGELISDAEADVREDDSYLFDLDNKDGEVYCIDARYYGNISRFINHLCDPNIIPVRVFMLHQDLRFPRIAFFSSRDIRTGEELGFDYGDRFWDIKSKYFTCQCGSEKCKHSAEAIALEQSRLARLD
#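 Enzyme 20 nM + cpd, 15 min RT; add b-H3K9 pep 500 nM / SAM 20 uM; 2 h RT; anti-H3K9me1 Ab 0.5 ug/mL + SA donor / anti-rabbit acceptor beads 20 ug/mL each, 10 min; AlphaScreen read.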
# Coupling enz = counter-screen for Giardia aldolase inhibitors: coupling enzyme system; coupling enzyme system counterscreen, AmpLite Red fluorescence; activity change, negative = inhibition, % at 58.2 µM, hits read low; 290,000 compounds, 0.67% hits; in the data active means activity change below about -30%
#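 Fluorescence at 525 nm excitation and 598 nm emission measured inhibition of the coupled detection system without aldolase. Compounds (at 57.5 uM final) were preincubated 10 min at room temperature with coupling enzyme reagent before a 20 min substrate/AmpLite Red step.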
# Tau fluor counter = counter-screen for tau fibril formation inhibitors. tau K18 P301L Alexa594 fluorescence, heparin fibrillization. Potency, µM (titrated, usually from 57.7 µM), inactives show at the highest dose activity change, negative = decrease. 280,000 compounds, 0.93% hits. AID 1463; further: potency means the concentration at half of the fitted maximal effect; nearly all actives have a fitted effect of over 55% in size
#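 Human tau K18 P301L (15 uM unlabeled, 0.24 uM Alexa 594-labeled) in 100 mM sodium acetate pH 7 with 20 uM heparin, 6 hr at 37 C. ThT 30 uM added, 1 hr ambient; Alexa 594 FP and total fluorescence read at 555/632 nm.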
# Tau fibril FP = tau fibrillization inhibition (FP) | P10636 | K18 P301L tau heparin fibrillization, Alexa594 FP, 6 h | Potency, µM (highest dose often 57.7 µM), for the others: at the top dose activity, negative = inhibition, hits mostly inhibitors | 280,000 compounds, 0.39% hits; further: potency means the concentration at half of the fitted maximal effect; nearly all actives have a fitted effect of over 55% in size
#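 Steps: dispense K18 P301L tau (15 uM plus 0.24 uM Alexa 594 tracer, final) in pH 7 sodium acetate; add compound; add heparin (20 uM final); incubate 6 hr, 37 C; add ThT (30 uM final); after 1 hr ambient, read FP.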
# An asterisk follows results filed as active; ? = inconclusive; · = no result shown; [ ] = remark or other dose. Unless noted, the call rests on the fitted dose curve; in most records, active means well fitted curve in the direction sought with a large enough effect; inconclusive means small, poorly fitted or top-dose-only effect, or another doubt; inactive means no such curve, though single readings can be large; an effect the other way counts as inactive or inconclusive. Unless noted, on the % scale 0 is the no-effect control and ±100 the full control effect.
SMILES,Sfp PPTase inh,Tau fibril ThT,G9a block,Coupling enz,Tau fluor counter,Tau fibril FP
C/C(=C\c1ccccc1)CN1CCC(C(=O)N2CCC(C)CC2)CC1,-10%,-5%,10µM*,1,-7%,-1%
CCOC(=O)c1ccc(NC(=O)COc2ccccc2CNCCc2ccccc2)cc1,50µM*,?,-50%,6,?,9%
CCOC(=O)CSc1nc(C2CC2)cc(-c2ccc(Cl)cc2)c1C#N,18µM*,-18%,-2%[59 µM],0,-20%,?
O=C(O)CCN1C(=O)C(=C2CCCCCC2)SC1=S,50µM*,-10%,45µM*,-2,-2%,-6%
CCc1ccc(-n2c(CCC(=O)O)ccc2-c2cccs2)cc1,·,?,10µM*,·,-18%,-8%
CC1(C)CC(=O)C2=C(C1)Nc1ccccc1NC2,10%,4%,7%,-21,2%,6%
Cc1nc2cnc(N3CCOCC3)nc2n(Cc2ccc(F)cc2)c1=O,24%,·,-1%[0.501 µM],0,·,·
CCn1nnc2cc(C(=O)Nc3ccc(Cl)cc3C)ccc21,·,-9%,-19%[59 µM],·,-1%,-2%
Nc1ccc2nc(SCc3ccccc3F)sc2c1,-22%,·,22µM*,-2,0.56µM*[quencher],?
Cn1c(=S)c2[nH]c(SCCN3CCCC3)nc2n(C)c1=O,40µM*,-14%,-142%[59 µM],-24,-3%,-4%
O=C1NC(C(=O)O)=CC(c2ccc([N+](=O)[O-])cc2)N1 (centres undefined),8.9µM*,-6%,8.9µM*,-1,7%,-8%
CN(Cc1ccccc1)C(=O)CSc1nc2ccsc2c(=O)n1-c1ccc(F)cc1,·,-1%,-2%[59 µM],·,-4%,-7%
Cc1nnc(-c2cnn(-c3ccccc3)c2N)n1Cc1ccccc1,2%,-6%,-2%[12.7 µM],1,1%,-2%
C/C(=N\Nc1nc(C(C)(C)C)cs1)c1ccc(O)cc1,50µM*,·,32µM*,0,·,·
Cc1ccc(S(=O)(=O)N2CCOCC2)cc1NC(=O)CSc1nc(N)cc(N)n1,·,·,-24%,·,·,·
CCOc1ccccc1/C=N/NC(=O)c1cccc(S(=O)(=O)N(CC)CC)c1,17%,-10%,2%,-38*,-19%,-2%
Cc1ccc(Oc2cc(NC(=O)CCCn3nc([N+](=O)[O-])cc3C)cc([N+](=O)[O-])c2)cc1,9%,-7%,?,-1,10µM*[quencher],3%
O=c1c2c3c(sc2ncn1/N=C/c1ccc([N+](=O)[O-])o1)CCCC3,-16%,20µM*,9%,-8,?,-15%
CCOC(=O)c1cnc(SC2CC(=O)N(c3ccc(OC)c(OC)c3)C2=O)nc1N (centres undefined),6%,-15%,20µM*,-2,-1%,4%
Cc1ccc(OCc2ccc(-c3nc(C#N)c(N4CCN(c5cccc(Cl)c5)CC4)o3)o2)cc1,·,-8%,-29%[59 µM],·,-6%,6%
COC(=O)c1ccc(NC(=O)CC2C(=O)N(c3ccccc3)C(=O)N2Cc2ccc(F)cc2)cc1 (centres undefined),·,-4%,-34%[59 µM],·,-29%,-10%
Cc1ccccc1-n1c(SCc2csc(Nc3ccccc3)n2)nnc1-c1cccnc1,-15%,?,25µM*,3,?,15%
Cc1[nH]c2ccccc2c1/C=C/C(=O)c1ccccc1,-4%,?,19%[59 µM],0,18µM*[quencher],4%
CCN(CC)CCNC(=O)c1ccc(NC(=O)c2cccc(S(=O)(=O)N3c4ccccc4CC3C)c2)cc1 (centres undefined),?,·,2%,·,·,·
O=C(/C=C/c1c(F)cccc1Cl)c1ccc(O)cc1,-6%,?,-22%,4,-26%,-11%
CC(C)(C)c1nc(SCC(=O)c2ccccc2)c2ccccc2n1,?,?,124%,0,?,?
O=C(NNC(=S)NC(=O)c1ccc(Br)cc1)c1ccc([N+](=O)[O-])cc1,-12%,·,-9%[0.501 µM],6,·,·
CC(NC(=O)CN(c1ccc(Cl)cc1)S(C)(=O)=O)c1ccccc1 (centres undefined),6%,·,·,1,·,·

# Assay outcomes deposited in PubChem BioAssay by National Center for Advancing Translational Sciences (NCATS).
